CF NFkB inh = cystic fibrosis NF-kB activation inhibition; KKLEB NF-kB-GFP reporter, PAF-induced, GFP fluorescence overnight; inhibition, % at 5 µM; 0.86% of 360,000 active; AID 588850;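 active = at least 50% inhibition at 5 µM, scaled per plate between neutral and stimulator controls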;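 also: PAF is a Pseudomonas aeruginosa culture filtrate used as stimulus; plate controls were PAF-stimulated DMSO wells for no effect and unstimulated DMSO wells for full effect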
TRPM1 prom inh = reduces MITF-dependent TRPM1 promoter luciferase signal | SK-MEL-5 TRPM1 promoter luciferase, 24 h | inhibition, % at 12.5 µM | 0.83% of 330,000 active;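 active = mean inhibition across replicates of 60% or more, whatever share of single replicates reaches that level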
Shn3 inh set2 = Schnurri-3 reporter inhibition in Clone20 osteoblasts. Clone20 osteoblast Shn3 3'UTR firefly luciferase, 24 h. inhibition, % at 12.5 µM. 0.52% of 360,000 active. AID 588674;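 active = mean inhibition of at least 75% with every replicate also reaching 75%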;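 also: 0% = median of neutral control wells and 100% = pilot-screen positive control compound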
KKLEB tox = counter-screen for CF NF-kB inhibitors: cytotoxicity. KKLEB CF airway cells viability, ATPlite luminescence, overnight; hits give low values; cells stimulated with P. aeruginosa culture filtrate. activity change (cytotoxicity), % at 5 µM. 0.36% of 360,000 active;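 active = corrected activity change at or below -50% at 5 µM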
Peg3 prom inh = Peg3 promoter activity inhibition. HeLa PEG-Prom luciferase reporter, luminescence, overnight. inhibition, % at 20 µM. 1.7% of 360,000 active. AID 588405;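 active = inhibition of at least 50% at 20 µM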
HIF-2a inh = blocks HIF-2a reporter activity | inhibition, % at 18.8 µM | AID 624352 | 786-0 RCC cells HIF-2a reporter, luciferase luminescence, overnight | 0.72% of 360,000 active;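 active = inhibition of the luminescence signal of 40% or more relative to plate controls, in a single-dose primary screen at 18.75 µM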
* hit, by the source's call; x = no result shown. A selection: hits, their analogues and other compounds. The true share with any hit is near 2.7%.

SMILES | CF NFkB inh | TRPM1 prom inh | Shn3 inh set2 | KKLEB tox | Peg3 prom inh | HIF-2a inh
O=[N+]([O-])c1c(Nc2ccc(O)cc2)cc(Cl)c2nonc12 | 103* | 96* | 95* | -76* | 103* | 95*
O=C(CN(C(=O)c1csnn1)c1ccccc1F)NC1CCCCC1 | 4 | 2 | 3 | -7 | 9 | 6
Cn1c(SCC(=O)NCC2COc3ccccc3O2)nnc1C(F)(F)F (configuration not stated) | 24 | -4 | -5 | -10 | 1 | 5
CC1C(=O)N2CCCc3cc(NC(=O)c4ccccc4F)cc1c32 (configuration not stated) | -14 | 3 | 2 | 9 | -10 | -10
COCCN(C(=O)COC(=O)c1cc2ccccc2cc1O)c1c(N)n(Cc2ccccc2)c(=O)[nH]c1=O | -18 | -2 | -5 | -7 | -3 | -10
Cc1cccnc1C(NC(=O)C1CCN(CCOc2ccc(Cl)cc2Cl)CC1)c1ccc(Cl)cc1 (configuration not stated) | 16 | x | 9 | -19 | 77* | -24
Cc1ccccc1NC(=O)c1ccccc1NC(=O)Cc1cccc2ccccc12 | 12 | 14 | 31 | 0 | 13 | 10
O=C(Nc1cccc(S(=O)(=O)N2CCCCC2)c1)C1=NN(c2ccccc2)C(=O)CC1 | 9 | 39 | 9 | -22 | 18 | 18
CC(CC(=O)Nc1ccc(S(=O)(=O)Nc2ncccn2)cc1)c1ccccc1 (configuration not stated) | 4 | -5 | 13 | -6 | 0 | 9
Cc1ccc(S(=O)(=O)NC(=NCC(=O)O)c2ccc(F)cc2)cc1 | 14 | 1 | -7 | -7 | 1 | 9
CCCc1ccc(Oc2cn[nH]c2-c2ccc(O)c(C)c2O)cc1 | 53* | 6 | 21 | 3 | 10 | -78
CCOC(=O)C1CCN(C2=NC(=O)/C(=C/c3ccc(Cl)cc3)S2)CC1 | -1 | -7 | -20 | -2 | 24 | 23
Cc1ccc(S(=O)(=O)N(C)C)cc1NC(=O)C(C)OC(=O)C1CCCCC1 (configuration not stated) | -7 | -25 | 2 | 2 | 15 | 10
O=C(N/N=C/c1cc2ccccc2[nH]1)c1ccccc1Cl | -7 | -8 | 6 | 4 | -41 | -114
Cc1ccc(OCC(=O)N/N=C/c2ccc([N+](=O)[O-])o2)cc1 | -37 | 64* | -6 | 14 | 2 | -25
COc1ccccc1N1CCN(C(=O)c2ccc3nc(-c4ccco4)c(-c4ccco4)nc3c2)CC1 | 17 | 8 | 24 | -36 | 52* | 0
CC(C(=O)NCc1ccccc1)n1c(CSCCOc2ccccc2)nc2ccccc21 (configuration not stated) | x | x | x | x | x | -1
Cc1cc(C)nc(SCc2ccc(C(=O)N/N=C/c3ccco3)cc2)n1 | 2 | -11 | -36 | 8 | 19 | 11
CCOC(=O)CNC(=O)CSc1ncnc2c1cnn2-c1ccc(Cl)cc1 | 11 | -13 | -1 | -8 | -3 | 8
Clc1cccc(Cc2c(-c3ccco3)nc3ccc(Br)cn23)c1 | 43 | x | -5 | -4 | -8 | 24
C[C@H]1CN([C@@H](C)CO)C(=O)c2cc(NC(=O)c3ccncc3)ccc2O[C@H]1CN(C)Cc1ccc(C(=O)O)cc1 | 10 | 8 | -6 | -1 | 5 | 17
CCCOc1ccc(/C=N/Nc2cc(N3CCOCC3)ncn2)c(O)c1 | 54* | 24 | 90* | -42 | 45 | 18
Cc1c(C(=O)Nc2ccc(F)c(F)c2)oc2ccc(S(=O)(=O)N3CCCCC3)cc12 | -13 | 32 | 82 | -3 | 64* | 22
COc1cccc(N=Nc2ccc(O)c3ncccc23)c1 | 100* | 52 | 80 | -81* | -91 | -123
C[C@@H]1CN([C@H](C)CO)C(=O)CCCn2cc(nn2)CO[C@H]1CN(C)C(=O)Nc1ccc2c(c1)OCCO2 | 13 | x | -19 | -13 | -42 | -87
SMILES | CF NFkB inh | TRPM1 prom inh | Shn3 inh set2 | KKLEB tox | Peg3 prom inh | HIF-2a inh
CC(C)(C)NC(=O)C1c2ccccc2OCC(=O)N1CCc1ccccc1 (configuration not stated) | x | x | x | x | x | 21
COc1cc(/C=C/C(=O)NCCn2c(C)cc3ccccc32)cc(OC)c1OC | -16 | x | 13 | -7 | -14 | -3
CC1(S(=O)(=O)O)CC(=O)c2ccccc2C1=O (configuration not stated) | 69* | 42 | -19 | 28 | 10 | 32
Cc1ccc(-c2cc(C(=O)Nc3ccc(S(=O)(=O)N4CC(C)OC(C)C4)cc3)[nH]n2)c(O)c1 (configuration not stated) | 13 | -5 | 37 | -8 | 43 | 21
Cc1nc(NC(=O)c2cccc(-c3cc4ccccc4oc3=O)c2)ccc1Br | 7 | 7 | -47 | -6 | 79* | -55
Cc1cc(NC(=S)NC(=O)c2ccccc2)ccc1-c1cc2ccccc2oc1=O | 56* | 43 | 37 | -61* | 0 | 8
CC(=O)NCc1ccc(C(=O)CCl)cc1 | 2 | 29 | 3 | 14 | 53* | 15
CN1CCN(C(=O)CCN2C(=O)/C(=C\c3ccccc3F)SC2=S)CC1 | 55* | -3 | -48 | -4 | 29 | 2
Cc1ccnc(NC(=O)c2cc3ccccc3o2)c1 | 0 | 40 | 57 | -41 | 51* | 35
Fc1ccc(C2CCNCC2COc2ccc3c(c2)OCO3)cc1 (configuration not stated) | -8 | -9 | 9 | -10 | 61* | 11
COc1cc(/C=C2/SC(=S)N(Cc3ccccc3)C2=O)ccc1OCC(=O)O | 25 | -11 | 5 | -2 | -6 | -15
COc1cc(OC)cc(-c2cc3ccc(OC)cc3cn2)c1 | 0 | -64 | -66 | -55* | -180 | -267
CN(C)c1ccc(C=c2c3ccccc3n3c2c2c([n+]3C)CCCC2)cc1 | -139 | 98* | 91* | 7 | 102* | 93*
Nc1ccn(C2OC(CO)C(O)C2O)c(=O)n1 (configuration not stated) | -39 | x | 67 | 11 | 40 | 9
O=C(c1ccccc1F)N1CCN(c2ccc([N+](=O)[O-])c(NCc3cccnc3)c2)CC1 | 9 | x | 16 | -2 | 20 | 20
CN(C)CCCn1c(SCC(=O)N2c3ccccc3Sc3ccccc32)nc2ccccc2c1=O | 41 | 26 | -7 | -31 | 107* | 7
CC(C)(C)OC(=O)NCCCC[C@H](NC(=O)c1nc[nH]c1C(=O)NCc1ccc(CNC(=O)OC(C)(C)C)cc1)C(=O)OC(C)(C)C | -9 | 8 | 17 | 1 | 10 | 10
OC[C@H]1O[C@@H](n2cnc3c(NCc4ccco4)ncnc32)[C@H](O)[C@@H]1O | 41 | 66* | 85 | -26 | 40 | -126
Nc1cccc(-c2cc3ccccc3oc2=O)c1 | 2 | 22 | 10 | 1 | -61 | 41*
CCCCN(C=O)c1c(CC)nc2c(OCC3CCCCC3)cccn12 | -8 | x | 6 | -6 | 22 | 5
CC(Sc1nc2ncc(Cl)cc2[nH]1)C(=O)Nc1ccc(C(N)=O)cc1 (configuration not stated) | 22 | 13 | 1 | 2 | -1 | 15
